Assay results from the OligoGym collection.
Further: reference of the scale not given here.

Each sequence was assayed against EMD (assay: pooled miR-30 sensor sort-seq; sequence = guide strand). Settings: shRNA.
In the case of ATCGTCATCATGCACCTGGTGA, the sensor-assay potency score (higher = more potent) is reported as -0.488. With AATGAAGTCACTGACTGGCGGA the sensor-assay potency score (higher = more potent) was -0.824. Work on TATCCTTGCACTCCTCTTCAGA yielded a sensor-assay potency score (higher = more potent) of -0.66. For TAGTCGTCATTGTAGCCCTTGC, the sensor-assay potency score (higher = more potent) was -0.858.

What follows are sequences tested against EMILIN2 in the same assay as above. Settings: shRNA.
With TTTATTGACACTCCCTGTCTTT the sensor-assay potency score (higher = more potent) was -0.458. Sequence TTCCATTACATACAAACCGAAT has a sensor-assay potency score (higher = more potent) of -1.63. AACAACTTGAACTTTGTCCTTC gave a sensor-assay potency score (higher = more potent) of 0.591. TTGAACTTTGTCCTTCAGGTGG showed a sensor-assay potency score (higher = more potent) of -0.378. TATTCCAGGAACTCTCTCCTGT was tested, and the sensor-assay potency score (higher = more potent) was 0.252. For TTTAATTCCATCATGACCCGTT, the sensor-assay potency score (higher = more potent) was 0.891.
